Data published in PubChem BioAssay.
Values without a mark were called inactive. Calls of active or inactive are those of the source.

Target: Homeobox protein Hox-A13 (Mus musculus) (UniProt Q62424)
Assay: disruptors of Hoxa13 oligonucleotide interaction – biochemical, fluorescence polarization, labeled oligonucleotide, primary screen (AID 1185)
Settings: Hoxa13:DNA binding, 15 min, higher = more signal, called active from +8 up or from −8 down

Sequence of Homeobox protein Hox-A13 (Mus musculus) (Q62424 whole entry, looked up): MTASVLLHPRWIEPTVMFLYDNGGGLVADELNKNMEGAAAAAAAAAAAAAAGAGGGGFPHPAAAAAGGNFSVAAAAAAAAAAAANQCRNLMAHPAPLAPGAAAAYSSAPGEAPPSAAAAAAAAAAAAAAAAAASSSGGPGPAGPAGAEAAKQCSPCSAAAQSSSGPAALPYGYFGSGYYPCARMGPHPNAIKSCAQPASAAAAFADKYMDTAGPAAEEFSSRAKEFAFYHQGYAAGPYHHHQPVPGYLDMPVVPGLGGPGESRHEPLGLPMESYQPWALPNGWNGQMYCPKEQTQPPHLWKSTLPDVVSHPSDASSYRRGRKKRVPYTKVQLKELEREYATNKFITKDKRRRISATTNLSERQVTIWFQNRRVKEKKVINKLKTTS

Structure (SMILES) | z-score
COC(=O)[C@@]1(Cc2ccc(F)cc2)[C@H]2c3cc(C(=O)N(C)C)n(CCN4CCOCC4)c3C[C@H]2CN1C(=O)c1ccccc1 | -6.83
C[N+](C)(C)CCCCCCNC(=O)[C@@H]1C[C@@H]2C(=O)N[C@@H](Cc3ccccc3)C(=O)N2[C@@H]1c1ccc(O)cc1 | -2.44
CO[C@H]1O[C@H](CO)[C@@H](OC(=O)Nc2ccc(C(F)(F)F)cc2)[C@H](OC(=O)Nc2ccccc2-c2ccccc2)[C@@H]1OC(=O)Nc1ccccc1-c1ccccc1 | -4.13
C=C(CCCC)/C(=C/C[C@H](OC(C)=O)c1cccc(OCCO)c1)c1cc(C(=O)OC)ccc1OC | -4.24
COc1ccc([Si](C)(C)[C@H]2[C@H](CCn3cc([C@H](O)c4ccccc4)nn3)O[C@@]3(C(=O)N(C)c4c(Br)cc(C)cc43)[C@@H]2C)cc1 | -2.54
COCCOC(=O)N1C(=O)[C@@]2(c3cc(C#CC4(O)CCCCCC4)ccc31)[C@H](C(=O)N1CCc3cc(OC)c(OC)cc3C1)[C@H]1C(=O)O[C@H](c3ccccc3)[C@H](c3ccccc3)N1[C@@H]2c1ccc(O)cc1 | -0.363
C=CCOC(=O)[C@H]1[C@@H]2C(=O)O[C@@H](c3ccccc3)[C@@H](c3ccccc3)N2[C@@H](c2ccc(OCCOC(=O)[C@H]3C[C@H]4C(=O)NCC(=O)N4[C@H]3c3ccc(O)cc3)cc2)[C@]12C(=O)Nc1ccc(I)cc12 | 2.46
COCCOC(=O)N1C(=O)[C@@]2(c3cc(C#CC4=CCCCC4)ccc31)[C@H](c1ccc(OCCO)cc1)N1[C@H](c3ccccc3)[C@H](c3ccccc3)OC(=O)[C@H]1[C@@H]2C(=O)N1CCCCCCC1 | -15.2 (active)
CCOC(=O)C1=C(C(=O)OCC)N(S(=O)(=O)CC[Si](C)(C)C)[C@H](c2ccccc2)CC1 | -2.79
C=CCC(OC(C)=O)[C@@H]1[C@@H](N(Cc2cc3ccccc3o2)C(=O)c2ccc(-c3ccccc3)cc2)c2cc(OCCCO)ccc2N1C(=O)c1ccc2ccccc2n1 (stereo not given in full) | -1.34
O=C1O[C@@H](c2ccccc2)[C@@H](c2ccccc2)N2[C@@H](c3ccc(O)cc3)[C@]3(C(=O)Nc4ccc(C#CC5=CCCCC5)cc43)[C@@H](C(=O)N3CCCCCCC3)[C@H]12 | 4.91
COCCOC(=O)N1C(=O)[C@@]2(c3cc(C#CCC(C(=O)OC)C(=O)OC)ccc31)[C@H](C(=O)N1CCc3cc(OC)c(OC)cc3C1)[C@H]1C(=O)O[C@H](c3ccccc3)[C@H](c3ccccc3)N1[C@@H]2c1ccc(O)cc1 | -1.46
C=C(/C(=C/C[C@H](OC(=O)c1ccncc1)c1ccccc1OCCO)c1cc(C(=O)OC)ccc1OC)C(C)C | -4.77
NCCCC[C@@H]1NC(=O)[C@H]2C[C@@H](C(=O)O)[C@@H](c3cccc(OCCO)c3)N2C1=O | 6.28
CCCCN1CC=CC23O[C@@H]4/C=C\CCC(C)OC(=O)C4[C@H]2C(=O)N(C(C)CO)[C@@H]3C1=O (stereo not given in full) | -5.78
CC(=O)c1ccc(C(O)C2C=CC3C(=O)NC(=O)C3N2Nc2ccc(Cl)cc2Cl)cc1 (stereo not given) | -5.84
C[N+](C)(C)CCCC[C@@H]1NC(=O)[C@H]2C[C@@H](C(=O)NCCCCCNC(=O)CS)[C@@H](c3ccc(O)cc3)N2C1=O | -0.677
CN(C)CCCCNC(=O)[C@H]1C[C@H]2C(=O)N[C@@H](Cc3ccccc3)C(=O)N2[C@H]1c1cccc(OCCO)c1 | -3.06

Structure (SMILES) | z-score
NC(=O)NCC#Cc1ccc2c(c1)[C@]1(C(=O)N2)[C@H](C(=O)Nc2nc3ccccc3s2)[C@H]2C(=O)O[C@H](c3ccccc3)[C@H](c3ccccc3)N2[C@@H]1c1ccc(OCCO)cc1 | 0.217
CC(C)CNC(=O)[C@@H]1c2ccccc2C(=O)N(Cc2ccccc2Cl)[C@H]1c1ccc(CO)cc1 | -1.47
C=CCNC(=O)[C@H]1[C@@H]2C(=O)O[C@@H](c3ccccc3)[C@@H](c3ccccc3)N2[C@@H](c2ccc(O)cc2)[C@]12C(=O)Nc1ccc(C#CC3=CCCCC3)cc12 | 0.771
CN(C)C(=O)[C@]1(Cc2ccccc2CN=[N+]=[N-])N=C(c2ccc(OCCCO)cc2)O[C@@H]1c1ccccc1N=[N+]=[N-] | -1.57
COCCn1c(C(=O)N2CCCC2)cc2c1C[C@H]1CN(C(=O)c3ccccc3)[C@@](Cc3ccccc3)(C(=O)OC)[C@@H]21 | -6.05
CCCC[C@@H](O)C1=C(COC)Cn2c(=O)n(-c3ccccc3)c(=O)n2[C@H]1CO | -0.879
CN(C)C(=O)[C@]1(Cc2ccccc2)N=C(c2ccc(OCCCO)cc2)O[C@@H]1c1ccccc1 | -6.32
COc1ccc([Si](C)(C)[C@H]2[C@H](CCO)O[C@@]3(C(=O)N(Cc4ccc(N5CCOC5=O)cc4)c4ccccc43)[C@@H]2C)cc1 | -2.76
C=CCC(OC(C)=O)[C@@H]1[C@@H](N(Cc2cccc3ccccc23)C(=O)c2ccc(-c3ccccc3)cc2)c2cc(OCCCO)ccc2N1C(=O)c1ccc2ccccc2n1 (stereo not given in full) | -1.17
C=CC[C@@]1(C(=O)O)N=C(c2ccc(OCCCO)cc2)O[C@@H]1c1ccccc1CN=[N+]=[N-] | -6.29
COC(=O)c1c(CC[C@@H](CO)NC(=O)N[C@@H](Cc2ccccc2)Cn2cc(-c3cncn3C)nn2)oc(C(C)=O)c1C(=O)OC | -4.35
COC(=O)Cn1c(C(=O)N(C)C)cc2c1C[C@H]1CN(C(=O)c3ccccc3)[C@@](Cc3ccc(OC)cc3)(C(=O)OC)[C@@H]21 | -5.22
CCCC=C(CCC)[C@@H](NS(=O)(=O)c1ccc(Cl)cc1)c1ccccc1 | -1.87
COc1ccc(CCNC(=O)[C@@H]2c3ccccc3C(=O)N(CC34CC5CC(CC(C5)C3)C4)[C@H]2c2ccc(CO)cc2)cc1 | -4.4
NC(=O)N1C(=O)C2C(C1=O)C1C=C(CCCO)C2C(c2ccc(CN3CCCC3)cc2)N1Cc1cccc(OC(F)(F)F)c1 (stereo not given) | -7.26
COc1ccc([Si](C)(C)[C@H]2[C@H](CCn3cc([C@H](O)c4ccccc4)nn3)O[C@@]3(C(=O)N(c4ccccc4)c4ccccc43)[C@@H]2C)cc1 | -3.4
CCCC=C(CCC)[C@@H](NC(=O)c1ccccc1)c1ccc(C(=O)OC)cc1 | -0.72
